Measured values: the supplement of paper PMC12350171
Where a name gives a salt, the structure may show the parent alone. Unmarked numbers belong to inactive results.

Columns and labels:
Conditions in all cases: 20 µM
[1] = tested on: Salmonella enterica typhimurium; experiment: growth AUC normalised to DMSO control (fraction of control); higher = less growth inhibition, active = hit call of the paper
Summary of the method: (§1)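 Pathogens were passaged twice under anaerobic conditions, then inoculated into pre-reduced mGAM plates at a starting OD578 of 0.01, with compound at 20 μM and 1% DMSO, and sealed with breathable membranes. For Haemophilus parainfluenzae, the medium was supplemented with hemin and NAD. OD578 was read every hour for 24 h in three biological replicates. Growth-curve AUC was calculated by the trapezoidal rule up to the exponential-to-stationary transition and normalised to DMSO controls on the same plate.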

Shigella flexneri = experiment: as above
Summary of the method: as §1

Vibrio cholerae = experiment: as above
Summary of the method: as §1

[2] = tested on: Yersinia pseudotuberculosis; experiment: as above
Summary of the method: as §1

P. vulgatus RND KO = experiment: growth AUC normalised to DMSO control (median) (fraction of control); higher = less growth inhibition, active = hit call of the paper
Summary of the method: (§2)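 After two overnight anaerobic passages, strains were inoculated at OD578 0.01 into mGAM in 96-well plates containing approved-drug library compounds at 20 μM and 1% DMSO. Growth was followed by reading OD578 hourly for 24 h within an anaerobic incubator. Area under the curve, taken by the trapezoidal rule up to the start of stationary phase, was normalised to same-plate vehicle wells, and the median of three biological replicates is listed.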

P. vulgatus WT = experiment: as above
Summary of the method: as §2

[3] = tested on: S. enterica typhimurium WT; experiment: as above
Summary of the method: as §2

[4] = tested on: S. enterica typhimurium tolC KO; experiment: as above
Summary of the method: as §2
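For growth AUC normalised to DMSO control (median) in this document: active when median AUC fell below 0.1.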

SMILES | growth AUC normalised to DMSO control [1] | growth AUC normalised to DMSO control (Shigella flexneri) | growth AUC normalised to DMSO control (Vibrio cholerae) | growth AUC normalised to DMSO control [2] | growth AUC normalised to DMSO control (P. vulgatus RND KO) | growth AUC normalised to DMSO control (P. vulgatus WT) | growth AUC normalised to DMSO control [3] | growth AUC normalised to DMSO control [4]
CN(C)CCCO[C@@H]1[C@H]2OC(C)(C)O[C@H]2O[C@@H]1[C@H](O)CO [Amiprilose hydrochloride] | 0.904 | 1 | 0.986 | 0.997 | 0.969 | 0.966 | 1.01 | 1
CN1CCC(OC(c2ccccc2)c2ccccc2)CC1 [Diphenylpyraline hydrochloride] | 0.988 | 0.996 | 0.962 | 0.987 | 0.994 | 1 | 0.987 | 0.983
CCOC(=O)n1ccn(C)c1=S [Carbimazole] | 0.98 | 1 | 0.981 | 0.998 | 0.993 | 1.01 | 0.996 | 1.01
Nc1c(Br)cc(Br)cc1CN[C@H]1CC[C@H](O)CC1 [Ambroxol hydrochloride] | 0.979 | 0.987 | 0.963 | 1 | 0.955 | 0.961 | 0.982 | 0.991
CN1CCN(C2=Nc3ccccc3Oc3ccc(Cl)cc32)CC1 [Loxapine succinate] | 1 | 0.992 | 0.907 | 1.01 | 0.612 | 0.478 | 1.01 | 0.96
CC[N+](C)(CC)CCC[n+]1c(-c2ccccc2)c2cc(N)ccc2c2ccc(N)cc21 [Propidium iodide] | 0.998 | 1.06 | 1.08 | 1.01 | 1.05 | 1.06 | 1.01 | 1
CCn1cc(C(=O)O)c(=O)c2cc(F)c(N3CCNCC3)nc21 [Enoxacin] | 0.00943 (active) | 0.0451 (active) | 0.033 (active) | 0.0435 (active) | 0.136 | 0.419 | 0.00979 (active) | 0.00708 (active)
C[C@]12CC[C@@H]3c4ccc(O)cc4CC[C@H]3[C@@H]1CC[C@@H]2O [Estradiol-17 beta] | 1.02 | 1.01 | 0.992 | 1.01 | 0.941 | 0.941 | 1.02 | 0.997
Cc1cc2c(s1)Nc1ccccc1N=C2N1CCN(C)CC1 [Olanzapine] | 0.997 | 0.996 | 0.997 | 1.01 | 1.03 | 1.03 | 1.02 | 0.994
CCCCC(C)(O)C/C=C/[C@H]1[C@H](O)CC(=O)[C@@H]1CCCCCCC(=O)OC (mixture of isomers) [Misoprostol] | 1.02 | 1.01 | 1.02 | 1.01 | 0.996 | 0.992 | 1.01 | 0.991
C#CCN(C)CCCOc1ccc(Cl)cc1Cl [Clorgyline hydrochloride] | 0.966 | 0.955 | 0.862 (active) | 0.994 | 0.999 | 1.01 | 0.976 | 0.93
CC[N+](C)(C)c1cccc(O)c1 [Edrophonium chloride] | 1.01 | 1 | 1.02 | 0.964 | 1.02 | 1.02 | 1.01 | 0.992
CNc1ncnc2c1ncn2[C@@H]1O[C@H](CO)[C@@H](O)[C@H]1O [N6-methyladenosine] | 0.972 | 1.03 | 1 | 0.97 | 0.998 | 1.02 | 1.02 | 1.01
CN(C(=O)C(Cl)Cl)c1ccc(OC(=O)c2ccco2)cc1 [Diloxanide furoate] | 0.998 | 0.959 | 0.97 | 0.978 | 0.988 | 0.996 | 0.995 | 0.966
Cc1scc2c1N(C(=O)CN1CCN(C)CC1)c1ccccc1NC2=O [Telenzepine dihydrochloride] | 1.02 | 1.01 | 1.01 | 0.993 | 0.995 | 0.983 | 1.01 | 0.999
CNCCCC1c2ccccc2C=Cc2ccccc21 [Protriptyline hydrochloride] | 0.973 | 1 | 0.997 | 1 | 0.913 | 0.882 | 0.996 | 0.951
Cc1cc(C(C)(C)CC(C)(C)C)ccc1OCCOCC[N+](C)(C)Cc1ccccc1 [Methyl benzethonium chloride] | 1.01 | 0.999 | 0.943 | 1.02 | 0.0136 (active) | 0.0206 (active) | 1.01 | 0.962
CNC(=O)c1c(I)c(C(=O)NCC(=O)Nc2c(I)c(C(=O)O)c(I)c(C(=O)NCCO)c2I)c(I)c(N(C)C(C)=O)c1I [Ioxaglic acid] | 0.968 | 0.993 | 1.01 | 0.964 | 1.01 | 1 | 0.997 | 0.994
CCN(CC)CCOC(=O)C1(c2ccc([N+](=O)[O-])cc2)CCCC1 [Nitrocaramiphen hydrochloride] | 0.993 | 0.993 | 0.974 | 0.996 | 1.03 | 1.05 | 1 | 1
Cc1ccc(NC(=O)c2ccc(CN3CCN(C)CC3)cc2)cc1Nc1nccc(-c2cccnc2)n1 [Imatinib] | 1.03 | 1.06 | 1.12 | 0.991 | 1.12 | 1.09 | 1.03 | 0.259
COc1cc(C(=O)NCc2ccc(OCCN(C)C)cc2)cc(OC)c1OC [Trimethobenzamide hydrochloride] | 1.02 | 1.01 | 1.05 | 1.02 | 1.02 | 1.05 | 0.999 | 1.01
COc1cc(NC(C)CCCN)c2ncccc2c1 (stereo unspecified) [Primaquine diphosphate] | 0.998 | 1.01 | 1.01 | 1.02 | 1.01 | 1.02 | 1.01 | 0.998
C[C@@H](c1ncncc1F)[C@](O)(Cn1cncn1)c1ccc(F)cc1F [Voriconazole] | 0.984 | 0.959 | 0.955 | 1 | 1.02 | 1.02 | 1 | 0.998
CC(C)NNC(=O)c1ccncc1 [Iproniazide phosphate] | 1.01 | 1 | 0.997 | 1.02 | 1.02 | 1.03 | 1.02 | 0.992
O=C1CC2(CCCC2)CC(=O)N1CCCCN1CCN(c2ncccn2)CC1 [Buspirone hydrochloride] | 1.01 | 1.08 | 1.04 | 1 | 1.12 | 1.11 | 0.986 | 0.979
CCOc1ccc2c(c1)C(C)=CC(C)(C)N2 [Ethoxyquin] | 0.998 | 0.95 | 0.958 | 0.986 | 0.971 | 0.972 | 1.01 | 1
CCN(CC)CCNC(=O)COc1ccc(OC)cc1 [Mefexamide hydrochloride] | 1 | 0.982 | 0.995 | 1.01 | 0.988 | 0.97 | 1.01 | 0.998
